Assay [1] can be described thus: NCI Yeast Anticancer Drug Screen. Data for the rad50 strain (AID 155).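 Note: 0% = growth of vehicle-only cultures of the same strain.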 The following applies: S. cerevisiae rad50 strain growth inhibition, hits give high values. In short, it runs like this:
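Compounds were tested on a yeast strain with an engineered DNA damage repair alteration; the reported value is growth inhibition normalised to vehicle treatment.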

Assay [2] is described as follows: NCI Yeast Anticancer Drug Screen. Data for the mec2-1 strain (AID 157). The following applies: S. cerevisiae mec2-1 strain, hits give high values. An outline of the steps: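 Each compound was tested on mec2-1 yeast, a strain altered in DNA damage repair or cell cycle control. Growth inhibition is reported relative to vehicle.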
A short description of assay [3]: NCI Yeast Anticancer Drug Screen. Data for the sgs1 mgt1 strain (AID 161).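 Note: 0% = growth of cultures given vehicle only.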 The conditions noted are these: S. cerevisiae sgs1 mgt1 strain, hits give high values. In short, it runs like this: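 Test agents were incubated with a DNA-repair-mutant yeast strain. Growth was then read and compared against vehicle-treated controls.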
The nature of assay [4]: NCI Yeast Anticancer Drug Screen. Data for the cln2 rad14 strain (AID 165).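 Note: 0% = growth equal to vehicle treated cultures.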 The conditions noted are these: S. cerevisiae cln2 rad14 strain, hits give high values. An outline of the steps:
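Test compounds were added to cln2 rad14 yeast cultures; inhibition of growth was then determined by comparison with vehicle treatment.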

Assay [5] in a line: NCI Yeast Anticancer Drug Screen. Data for the bub3 strain (AID 167). The following applies: S. cerevisiae bub3 mutant strain, hits give high values. An outline of the steps:
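Growth of a checkpoint-deficient yeast mutant is measured after compound exposure. Values represent inhibition relative to vehicle.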

The nature of assay [6]: NCI Yeast Anticancer Drug Screen. Data for the mlh1 rad18 strain (AID 175). The following applies: S. cerevisiae mlh1 rad18 strain growth inhibition, hits give high values. An outline of the steps: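 Inhibition values reflect reduced growth of mutant yeast versus vehicle-treated controls following compound exposure; the mutations affect DNA damage repair.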
Where [7] appears, read: at 5.0 µM (retest, dose inferred, filed as 0.5).
Where [8] appears, read: at 50.0 µM (retest, dose inferred, filed as 5.0).

The structures appear in SMILES notation. This is part of a sample that, as a whole, favours compounds with a hit. Of some 79,000 tested, about 15% had one in any assay. Values without a mark were called inactive. The source made the active and inactive calls. Cut-off read from the data, not from the text of the source: active = growth inhibition above about 70%; inactive = the rest.

In the case of `Cc1cc(N(CCCl)CCCl)ccc1C1N(Cc2ccc(N(CCCl)CCCl)cc2Cl)CCCN1Cc1ccc(N(CCCl)CCCl)cc1Cl`, the growth inhibition in assay [1] (setting [7]) is 81% (active); in assay [1] (setting [8]), 96% (active); in assay [1] (at 50.0 µM), 97.8% (active); in assay [2] (setting [7]) it was 75% (active); in assay [2] (setting [8]) it was 96% (active); in assay [2] (at 50.0 µM) it was 99.2% (active). Besides, the growth inhibition in assay [3] (setting [7]) was 57%; in assay [3] (setting [8]) it was 95% (active); in assay [3] (at 50.0 µM), 98.2% (active); in assay [4] (setting [7]) it was 77% (active); in assay [4] (setting [8]), 93% (active); in assay [4] (at 50.0 µM) it was 97.5% (active). In addition, the growth inhibition was 74% (active) in assay [5] (setting [7]); 96% (active) in assay [5] (setting [8]); 97.7% (active) in assay [5] (at 50.0 µM); 99% (active) in assay [6] (setting [7]); 93% (active) in assay [6] (setting [8]); 98.6% (active) in assay [6] (at 50.0 µM).
For `CC(=O)[CH-]C(C)=O.CC(=O)[CH-]C(C)=O.[O-]c1ccccc1.[O-]c1ccccc1.[Ti+4]`, the growth inhibition in assay [1] (setting [7]) was 25%; in assay [1] (setting [8]), 25%; in assay [1] (at 50.0 µM), 40.3%; in assay [2] (setting [7]) it was 20%; in assay [2] (setting [8]) it was 20%; in assay [2] (at 50.0 µM), 0.3%. Further, the growth inhibition in assay [3] (setting [7]) is 19%; in assay [3] (setting [8]), 19%; in assay [3] (at 50.0 µM), 11.4%; in assay [4] (setting [7]) it was 21%; in assay [4] (setting [8]), 21%; in assay [4] (at 50.0 µM) it was 15.2%. The growth inhibition was 6% in assay [5] (setting [7]); 6% in assay [5] (setting [8]); 7.05% in assay [5] (at 50.0 µM); -9% in assay [6] (setting [7]); -9% in assay [6] (setting [8]); 16.9% in assay [6] (at 50.0 µM).
As to `Nc1ccc(C(=O)O)c(C(=O)O)c1.[Cl][Sn]([Cl])([Cl])[Cl]`, the growth inhibition in assay [1] (setting [7]) was 3%; in assay [1] (setting [8]), -9%; in assay [1] (at 50.0 µM), 48%; in assay [2] (setting [7]), 3%; in assay [2] (setting [8]) it was 46%; in assay [2] (at 50.0 µM), 59.6%. The growth inhibition in assay [3] (setting [7]) was 8%; in assay [3] (setting [8]) it was 36%; in assay [3] (at 50.0 µM) it was 53.7%; in assay [4] (setting [7]), -4%; in assay [4] (setting [8]), -21%; in assay [4] (at 50.0 µM), 76.1% (active). Moreover, the growth inhibition in assay [5] (setting [7]) was 1%; in assay [5] (setting [8]), -2%; in assay [5] (at 50.0 µM) it was 80.8% (active); in assay [6] (setting [7]) it was -3%; in assay [6] (setting [8]), 20%; in assay [6] (at 50.0 µM) it was 40.4%.
Consider `CN(C)c1ccc(N=Nc2cccc(C(=O)[O-])c2)cc1.CN(C)c1ccc(N=Nc2cccc(C(=O)[O-])c2)cc1.NC1CCCCC1N.O=[N+]([O-])O.[Pt+4]`, for which the growth inhibition is 1% in assay [1] (setting [7]); 98% (active) in assay [1] (setting [8]); 91% (active) in assay [1] (at 50.0 µM); 21% in assay [2] (setting [7]); 98% (active) in assay [2] (setting [8]); 91.7% (active) in assay [2] (at 50.0 µM). Moreover, the growth inhibition in assay [3] (setting [7]) is 23%; in assay [3] (setting [8]), 99% (active); in assay [3] (at 50.0 µM), 93.2% (active); in assay [4] (setting [7]), 28%; in assay [4] (setting [8]) it was 97% (active); in assay [4] (at 50.0 µM) it was 44.1%. The growth inhibition is 45% in assay [5] (setting [7]); 98% (active) in assay [5] (setting [8]); 81.5% (active) in assay [5] (at 50.0 µM); 41% in assay [6] (setting [7]); 97% (active) in assay [6] (setting [8]); 92% (active) in assay [6] (at 50.0 µM).
For the molecule `Nc1ccccc1C(=O)c1ccccc1`, the growth inhibition in assay [1] (setting [7]) was 4%; in assay [1] (setting [8]), 8%; in assay [1] (at 50.0 µM) it was 76.2% (active); in assay [2] (setting [7]), 1%; in assay [2] (setting [8]), 4%; in assay [2] (at 50.0 µM), 11%. For the same molecule, the growth inhibition in assay [3] (setting [7]) is 1%; in assay [3] (setting [8]), 10%; in assay [3] (at 50.0 µM), 38.1%; in assay [4] (setting [7]) it was 4%; in assay [4] (setting [8]), 1%; in assay [4] (at 50.0 µM) it was 3.25%. For the same molecule, the growth inhibition in assay [5] (setting [7]) is 0%; in assay [5] (setting [8]), -3%; in assay [5] (at 50.0 µM), 47.2%; in assay [6] (setting [7]), 4%; in assay [6] (setting [8]), 5%; in assay [6] (at 50.0 µM), 75.7% (active).
On to `CCCCCCCCCCCCCCCCOC[C@@H](COC(c1ccccc1)(c1ccccc1)c1ccccc1)O[P+](=S)OC` (some centres not stated), for which the growth inhibition in assay [1] (setting [7]) is 31%; in assay [1] (setting [8]), 67%; in assay [1] (at 50.0 µM), 62.4%; in assay [2] (setting [7]) it was 20%; in assay [2] (setting [8]), 39%; in assay [2] (at 50.0 µM), 85.8% (active). The growth inhibition was 18% in assay [3] (setting [7]); 55% in assay [3] (setting [8]); 86.5% (active) in assay [3] (at 50.0 µM); 36% in assay [4] (setting [7]); 29% in assay [4] (setting [8]); 77.6% (active) in assay [4] (at 50.0 µM). The growth inhibition in assay [5] (setting [7]) was 43%; in assay [5] (setting [8]), 58%; in assay [5] (at 50.0 µM), 82.4% (active); in assay [6] (setting [7]), 22%; in assay [6] (setting [8]), 32%; in assay [6] (at 50.0 µM), 91.1% (active).
`CCC[CH2][Sn]([CH2]CCC)[S]CC(N)C(=O)O` (configuration not stated): the growth inhibition in assay [1] (setting [7]) was 63%; in assay [1] (setting [8]) it was 98% (active); in assay [1] (at 50.0 µM) it was 98.5% (active); in assay [2] (setting [7]) it was 67%; in assay [2] (setting [8]), 99% (active); in assay [2] (at 50.0 µM), 98.5% (active). Besides, the growth inhibition in assay [3] (setting [7]) was 56%; in assay [3] (setting [8]) it was 95% (active); in assay [3] (at 50.0 µM), 98.1% (active); in assay [4] (setting [7]) it was 49%; in assay [4] (setting [8]), 98% (active); in assay [4] (at 50.0 µM), 98.1% (active). Besides, the growth inhibition is 80% (active) in assay [5] (setting [7]); 99% (active) in assay [5] (setting [8]); 98% (active) in assay [5] (at 50.0 µM); 62% in assay [6] (setting [7]); 98% (active) in assay [6] (setting [8]); 97.9% (active) in assay [6] (at 50.0 µM).
As to `CCCCSc1ccc(C(SCCN(CC)CC)c2ccccc2)cc1` (configuration not stated), the growth inhibition in assay [1] (setting [7]) is 12%; in assay [1] (setting [8]) it was 99% (active); in assay [1] (at 50.0 µM), 99.8% (active); in assay [2] (setting [7]), 11%; in assay [2] (setting [8]), 100% (active); in assay [2] (at 50.0 µM) it was 99.8% (active). Besides, the growth inhibition in assay [3] (setting [7]) is 45%; in assay [3] (setting [8]), 100% (active); in assay [3] (at 50.0 µM) it was 99.8% (active); in assay [4] (setting [7]), 32%; in assay [4] (setting [8]), 99% (active); in assay [4] (at 50.0 µM) it was 99.8% (active). In addition, the growth inhibition is 36% in assay [5] (setting [7]); 99% (active) in assay [5] (setting [8]); 99.7% (active) in assay [5] (at 50.0 µM); 27% in assay [6] (setting [7]); 99% (active) in assay [6] (setting [8]); 99.7% (active) in assay [6] (at 50.0 µM).
As to `CCc1cc(C)cc2[n+]1CC=C2`, the growth inhibition in assay [1] (setting [7]) is -8%; in assay [1] (setting [8]) it was 83% (active); in assay [1] (at 50.0 µM), 98% (active); in assay [2] (setting [7]) it was -5%; in assay [2] (setting [8]), 95% (active); in assay [2] (at 50.0 µM), 96.4% (active). The growth inhibition is -5% in assay [3] (setting [7]); 98% (active) in assay [3] (setting [8]); 98.3% (active) in assay [3] (at 50.0 µM); -1% in assay [4] (setting [7]); 92% (active) in assay [4] (setting [8]); 98.1% (active) in assay [4] (at 50.0 µM). For the same molecule, the growth inhibition in assay [5] (setting [7]) was -2%; in assay [5] (setting [8]) it was 87% (active); in assay [5] (at 50.0 µM), 98% (active); in assay [6] (setting [7]) it was -6%; in assay [6] (setting [8]), 93% (active); in assay [6] (at 50.0 µM), 97.8% (active).

For the origin of these results see PubChem BioAssay (NCI).
